TEAD-YAP inh – TEAD-YAP interaction inhibition. AID 1259422. hit rate 1.4% among 640,000. HEK-TIYL cells, TEAD-Gal4/YAP UAS-luciferase luminescence. inhibition, % at 9.12 µM; in the data active = inhibition above about 32%
MITF primary – inhibitors of human MITF; inhibition, % at 2.6 µM; AlphaScreen MITF homodimerization, bead proximity signal; AID 1259374; hit rate 0.91% among 650,000; in the data active = inhibition above about 50%
FBW7 activator – human FBW7 E3 ligase activation, primary screen | Q969H0 | AlphaScreen FBW7–phospho-cyclin E peptide binding, activator screen | normalized activity (activation), % at 26.1 µM | hit rate 0.13% among 650,000 | AID 1259310; in the data active = normalized activity above about 1.9%;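 note: purified mutant Fbw7 with reduced substrate affinity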
GPR151 ag – human GPR151 activation; Q8TDV0; PathHunter beta-arrestin GPR151 cells, luminescence; activation, % at 11.2 µM; hit rate 1% among 650,000; AID 1508602; in the data active = activation above about 4.9%
Target sequence (Q8TDV0 whole entry, looked up): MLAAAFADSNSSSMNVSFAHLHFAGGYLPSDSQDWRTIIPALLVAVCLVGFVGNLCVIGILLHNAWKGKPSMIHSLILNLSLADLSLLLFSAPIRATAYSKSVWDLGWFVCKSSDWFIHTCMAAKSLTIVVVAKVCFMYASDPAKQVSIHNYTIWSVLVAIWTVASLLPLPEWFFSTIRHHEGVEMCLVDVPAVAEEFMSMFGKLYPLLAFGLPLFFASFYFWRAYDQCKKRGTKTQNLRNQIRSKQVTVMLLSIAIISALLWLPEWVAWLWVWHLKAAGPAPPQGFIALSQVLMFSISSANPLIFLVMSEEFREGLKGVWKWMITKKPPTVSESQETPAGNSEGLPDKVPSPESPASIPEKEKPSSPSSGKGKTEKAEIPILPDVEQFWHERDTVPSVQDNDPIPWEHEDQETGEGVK
Hits are given with their value; – = inactive. This is a sample that favours compounds with a hit; in the whole collection about 3.5% have one here.

SMILES	TEAD-YAP inh	MITF primary	FBW7 activator	GPR151 ag
COc1cccc(COC(=O)c2nnn(-c3ccc(F)cc3)c2C)c1	–	–	–	–
C=CCc1cccc(/C=N/NC(=O)c2ccccc2OC)c1O	–	–	–	–
CN=C1S/C(=C/c2cc(Br)c(OC(C)=O)c(OC)c2)C(=O)N1C	–	–	–	–
O=C(Nc1cccc(Cl)c1N1CCOCC1)C(Cl)(Cl)Cl	–	–	–	–
Cc1c(NC(=O)CSc2nnc3c4ccccc4n(CCc4ccccc4)c3n2)c(=O)n(-c2ccccc2)n1C	46.5	–	–	–
COc1ccc(-c2cnc(NC3CC3)nc2)cc1	37.8	–	–	–
COc1ccc(/C=C2/C(=O)NC(=O)N(c3ccc(C(C)C)cc3)C2=O)cc1O	–	–	1.9	–
Cc1cc(/C=N/N2CCN(C)CC2)cc(C)c1O	–	–	–	–
CCN(CC)CCCNc1nc2ccccc2c2nc(-c3ccncc3)nn12	79.8	–	–	–
CCOC(=O)C1=C(C)N=c2s/c(=C\c3ccc(OCc4ccccc4Cl)cc3)c(=O)n2C1c1ccc(SC)cc1 (centres undefined)	–	–	–	–
COc1cccc(/C=N/NC(=O)c2cc(C(C)C)[nH]n2)c1O	49.0	–	–	–
CC1CCC(N2C(=O)C3C(C(=O)Nc4ccc(C(C)C)cc4)C4C=CC3(O4)C2C(=O)NC2CCCCC2C)CC1 (centres undefined)	–	–	–	–
COc1cc(/C=C(/C#N)C(=O)Nc2ccccc2C)cc(OC)c1O	–	–	–	–
CC(=O)Nc1ccccc1Nc1cc(Nc2ccc3c(c2)CC(=O)N3)ncc1C(F)(F)F	41	–	–	–
COc1cc(OC)c(-n2c(C)cc(/C=C3/C(=N)N4OC(C)=CC4=NC3=O)c2C)cc1Cl	–	–	–	–
CC(C)(C)c1nnc(N/N=C/c2cc(Br)ccc2O)n(N)c1=O	75	63	–	–
CCN1C(=O)/C(=C\c2cc(C)n(-c3ccc(Cl)cc3)c2C)C(C(=O)OC)=C1C	–	–	7.3	–
COc1ccccc1/C=N/NC(=O)c1[nH]nc(-c2ccccc2)c1C	–	–	–	–
CCOC(=O)N1CCc2c(sc(NC(=O)c3cccc(Br)c3)c2C#N)C1	42	–	–	–
O=C(CC12CC3CC(CC(C3)C1)C2)Nn1c(=S)[nH]c2ccccc2c1=O	–	–	–	–
CC(=O)Nc1ccc(N2CCCCC2)c(C(=O)Nc2cccc(C)c2)c1	–	–	–	–
Cc1nc2sc(C(c3ccc([N+](=O)[O-])cc3)N3CCN(CCO)CC3)c(O)n2n1 (centres undefined)	–	–	–	–
Cc1ccc(-n2nc3ccc(NC(=O)COc4ccccc4)cc3n2)cc1Cl	–	–	5.2	–
CCn1nc(CN)c2ccccc2c1=O	43.0	–	–	–
CC(C)C(=O)Nc1ccc(NC(=S)NC(=O)c2ccco2)cc1	–	–	–	–
SMILES	TEAD-YAP inh	MITF primary	FBW7 activator	GPR151 ag
O=C(C1CCN(Cc2cccc(O)c2)CC1)N1CCN(Cc2ccccc2)CC1	–	–	–	–
Cc1[nH]c2ccccc2c1CCNC(=O)/C(=C/c1cccc(Br)c1)NC(=O)c1ccccc1	–	–	–	–
Nc1c(C(=O)Nc2ccc(Oc3ccccc3)cc2)sc2nc3c(cc12)C(=O)CCC3	37	–	–	–
O=C(O)c1cc(-c2ccc(O)c(O)c2)nc2n[nH]c(-c3ccc(F)cc3)c12	–	–	–	–
Cc1nn(C)c(C)c1-c1nc(NCCc2ccc(O)cc2)c2ncn(-c3ccsc3)c2n1	56	–	–	–
CCOC(=O)CSC1=C(C#N)C(c2cccc(Cl)c2)CC(=O)N1 (centres undefined)	66	–	–	–
CCOc1cccc(/C=N\N2CCN(Cc3ccccc3Cl)CC2)c1O	–	–	–	–
Cc1c(Cl)cccc1NC(=O)CSC1=C(C#N)C(c2cccs2)C2=C(CC(C)(C)CC2=O)N1 (centres undefined)	–	–	–	–
CN(C)c1ccc(C(CNC(=O)Cc2ccc(F)cc2)N2CCN(c3ccccc3)CC2)cc1 (centres undefined)	–	72	–	–
CC1=Nc2ccccc2/C1=C/c1sc(=N)n(-c2nccs2)c1O	32.1	–	–	–
Cc1nnc(SCC(=O)N/N=C/c2ccncc2)n1-c1ccccc1	–	–	–	–
COc1ccc(/C=N/Nc2nc3ccccc3s2)cc1	34	–	–	–
COc1ccc(/C=C/C(=O)Nc2ccc(S(=O)(=O)N3CCCC3)cc2)cc1	–	–	–	–
O=C(N/N=C\c1cc(Cl)ccc1O)c1cccs1	43.3	–	–	–
COCCOC(=O)c1c(C)oc2cc(Br)c(O)cc12	–	–	–	–
CCOc1ccccc1N/C(SCc1ccccc1C)=C(/C#N)C(=O)NCCc1ccc(OC)c(OC)c1	–	–	–	–
O=S(=O)(Nc1ccc(Cc2ccncc2)cc1)c1ccc(Cl)cc1	38	–	–	–
COc1cc(C(=O)c2cc(Cl)ccc2N)cc(OC)c1OC	52	–	–	–
COc1cc(CCC(=O)N2CCCCC2c2nc3cc(C)c(C)cc3[nH]2)on1 (centres undefined)	41.0	–	–	–
Cc1ccc(C2C3=C(CC(C)(C)CC3=O)N(Cc3ccc4c(c3)OCO4)C3=C2C(=O)CC(C)(C)C3)cc1	–	–	–	–
CCOc1ccccc1/C=N/NC(=S)Nc1cccnc1	–	–	–	–
Nc1nc(Nc2ccccc2)nc2c1ncn2-c1ccsc1	37.2	–	–	–
O=C1c2ccccc2C(=O)c2c(O)c([N+](=O)[O-])cc(O)c21	–	–	–	–
CCNC(=O)/C(C#N)=C/c1c(Oc2cccc(C)c2C)nc2c(C)cccn2c1=O	35	–	–	–
O=C1C2C3C=CC(C3)C2C(=O)N1c1ccc(Oc2ccccc2)cc1 (centres undefined)	–	–	–	–
SMILES	TEAD-YAP inh	MITF primary	FBW7 activator	GPR151 ag
CC(C)=CCN1CCNC(=O)C1CC(=O)NCCN1CCCCC1=O (centres undefined)	–	–	–	–
CCCc1cc(SCC(=O)Nc2cccc(Cl)c2C)ncn1	–	–	–	–
O=[N+]([O-])c1cc(Cl)c(Sc2nc3ccccc3s2)c(Cl)c1	48.9	–	–	–
COc1cc(/C=N/N=C2\NC(=O)C(CC(=O)O)S2)ccc1OCC(=O)O (centres undefined)	–	–	–	–
c1ccc(-c2nc(NCCN3CCOCC3)c3ncn(-c4ccsc4)c3n2)cc1	33	–	–	–
O=C(COc1ccccc1)Nc1cc([N+](=O)[O-])ccc1O	56.3	–	–	–
NC(=O)c1ccc(-c2nc(NCCc3ccc(O)cc3)c3ncn(-c4ccccc4)c3n2)cc1	66	–	–	–
Cc1cc2ncn(CC3CCN(C(=O)c4ccccc4Br)CC3)c2cc1C	40.2	–	–	–
COc1ccc(-c2nnc3ccc(SCc4ccc(F)cc4)nn23)cc1	–	–	–	–
OCCNc1nc(N2CCOCC2)nc2c1ncn2-c1ccsc1	69	–	–	–
N#CC1=C2SCC(O)(c3ccco3)N2C(=O)CC1c1ccc(F)cc1 (centres undefined)	42.8	–	–	–
CN1CCN(c2cc(NCc3ccco3)c3c4c(onc24)-c2ccccc2C3=O)CC1	–	56.1	–	–
Nc1nc(SCC(=O)Nc2cccc([N+](=O)[O-])c2)sc1C(=O)Nc1nccs1	32.4	–	–	–
CCCNc1nc(Nc2ccc3ncccc3c2)nc2c1ncn2-c1ccccc1	34	–	–	–
CCOc1cccc(/C=N/NC(=O)c2cc(-c3ccco3)[nH]n2)c1O	38.9	–	–	–
CN=c1scc(-c2cccs2)n1/N=C/c1ccc(O)c(O)c1O	71	–	–	–

Compound activity as filed in PubChem BioAssay.
